The results in this text go back to PubChem BioAssay (Tox21).

A number with no mark means an inactive call. Records with an inconclusive call do not appear. The source made the active and inactive calls. Unless noted, calls follow the shape of the dose curve; as a rule, active = well fitted curve in the direction sought with a large enough effect in the repeat runs; inconclusive = weak or mixed curves; inactive = no such curve, though single readings can be large; an effect the other way counts as inactive or inconclusive.

A short description of assay [1]: qHTS assay to identify small molecule agonists of the TGF-beta/Smad signaling pathway - cell viability counter screen (AID 1346829). Also: top concentration of the series differs between compounds; nearly all actives have a fitted effect of over 45% in size. In a few lines:
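Here the cytotoxicity of library compounds is measured in SBE-bla HEK 293T cells treated for 5 hr, using CellTiter-Glo added to wells already read for the beta-lactamase reporter.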

Assay [2] is described as follows: qHTS assay to identify small molecule agonists of the TGF-beta/Smad signaling pathway (AID 1346859; active = well fitted activation curve with a large enough effect in the signal ratio in the repeat runs, not every such curve was filed as active; the % refers to the signal ratio; also: series mostly up to about 77 µM). In a few lines:
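Stable Smad binding element-beta-lactamase HEK 293T cells; 5 hr compound exposure at 37 C under 5% CO2; 2 hr room-temperature substrate step; fluorescence excited at 405 nm, collected at 460 nm and 530 nm.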

In assay [3] the target is Thyrotropin-releasing hormone receptor (Homo sapiens) (UniProt P34981). Kind of assay: qHTS assay to identify small molecule agonists of the thyrotropin-releasing hormone receptor (TRHR) signaling pathway (AID 1346891; calls by dose curve;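 also: HEK293 cells expressing TRHR with calcium dye readout; series mostly up to about 58 µM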). An outline of the steps:
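In 1536-format, 1500 TRHR-Hek293 cells per well grew 18 h, took up calcium dye for 2 h at 37 °C, received compound, and were read kinetically; 15-point titrations, triplicates.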

Assay [4] in a line: Human pregnane X receptor (PXR) small molecule agonists, qHTS cell viability counter screen (AID 1346977). Also: nearly all actives have a fitted effect of over 50% in size. In a few lines:
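Readout is CellTiter-Fluor fluorescence from PXR-Luc HepG2 cells. Plated cells rested 5hr, then were treated with compounds for 24hr at 37C and 5% CO2, with reagent present during the last hour.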

Assay [5] is described as follows: Caspase-3/7 induction in HepG2 cells by small molecules, qHTS assay (AID 1346978). Also: nearly all actives have a fitted effect of over 15% in size. In a few lines: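 Wild-type HepG2 cells, 2,000/well, settled 5 hr at 37 C and 5% CO2, then compound-treated for 17 hr; caspase-3/7 activity read by luminescent Caspase-Glo 3/7 after 30 min at room temperature.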
Assay [6] in a line: Caspase-3/7 induction in CHO-K1 cells by small molecules, qHTS cell viability counter screen (AID 1346979). Also: nearly all actives have a fitted effect of over 35% in size. An outline of the steps:
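To flag cytotoxic compounds, treated CHO-K1 wild-type cells were given CellTiter-Fluor at 16hr and read fluorescently after 1hr at 37C; the caspase-3/7 luminescence was measured in these same wells.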

Assay [7] can be described thus: Caspase-3/7 induction in CHO-K1 cells by small molecules, qHTS assay (AID 1346980). Also: nearly all actives have a fitted effect of over 15% in size. In a few lines:
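Wild-type CHO-K1 cells exposed to compounds for 17hr at 37 C, 5% CO2. Caspase-3/7 activity then measured by Caspase-Glo 3/7 luminescence after 30min at room temperature.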

The nature of assay [8]: Caspase-3/7 induction in HepG2 cells by small molecules, qHTS cell viability counter screen (AID 1346981). Also: series mostly up to about 92 µM; nearly all actives have a fitted effect of over 30% in size. In a few lines:
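Cell viability is measured as a cytotoxicity counter screen alongside the Caspase-Glo 3/7 readout in identical wells. Wild-type HepG2 cells are treated with test compounds for 16 hr at 37 C before CellTiter-Fluor addition and a 1-hr incubation.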

Assay [9] deals with Nuclear receptor subfamily 1 group I member 2 (Homo sapiens) (UniProt O75469). Kind of assay: Human pregnane X receptor (PXR) small molecule agonists, qHTS assay (AID 1346982). Also: nearly all actives have a fitted effect of over 35% in size. An outline of the steps:
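Cells: HepG2 stably carrying PXR-Luc. Medium held 5% charcoal-stripped FBS. Compounds in DMSO added after 5 hr plating, incubated 24 hr, then luminescence quantified with ONE-Glo.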

Assay [10] has as its target Cytochrome P450 2D6 (Homo sapiens) (UniProt P10635). Kind of assay: Cytochrome P450 Family 2 Subfamily D Member 6 (CYP2D6) small molecule antagonists: luciferase reporter qHTS assay (AID 1671196). Also: series mostly up to about 120 µM; nearly all actives have a fitted effect of over 50% in size. An outline of the steps:
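Enzyme and proluciferin substrate were first combined with test chemical for 10 min at room temperature. Adding NADPH regeneration solution started a 1 h reaction, stopped with luciferin detection reagent and read by luminescence 20 min later.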

The target of assay [11] is Cytochrome P450 2C9 (Homo sapiens) (UniProt P11712). Kind of assay: Cytochrome P450 Family 2 Subfamily C Member 9 (CYP2C9) small molecule antagonists: luciferase reporter qHTS assay (AID 1671198). Also: series mostly up to about 120 µM; nearly all actives have a fitted effect of over 50% in size. In a few lines: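 P450-Glo proluciferin substrate with CYP2C9 enzyme; 10 min RT preincubation, then NADPH regeneration 1 h at 37C; luciferin detection reagent 20 min RT, luminescence in relative luminescence units.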
Chain of Cytochrome P450 2C9 (Homo sapiens) (P11712 whole entry, looked up): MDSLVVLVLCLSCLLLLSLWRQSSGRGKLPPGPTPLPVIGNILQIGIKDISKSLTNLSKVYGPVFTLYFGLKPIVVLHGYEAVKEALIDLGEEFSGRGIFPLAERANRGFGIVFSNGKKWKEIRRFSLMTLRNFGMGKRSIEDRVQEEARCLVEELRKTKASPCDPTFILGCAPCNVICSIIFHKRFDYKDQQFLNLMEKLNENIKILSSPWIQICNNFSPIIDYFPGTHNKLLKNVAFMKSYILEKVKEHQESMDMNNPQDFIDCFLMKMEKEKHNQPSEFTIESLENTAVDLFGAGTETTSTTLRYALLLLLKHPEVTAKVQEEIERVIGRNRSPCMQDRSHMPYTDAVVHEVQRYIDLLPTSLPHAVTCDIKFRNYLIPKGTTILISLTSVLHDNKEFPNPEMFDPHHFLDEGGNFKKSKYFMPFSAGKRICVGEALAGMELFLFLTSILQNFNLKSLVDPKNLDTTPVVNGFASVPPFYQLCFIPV

For assay [12], the target named is Voltage-gated inwardly rectifying potassium channel KCNH2 (Homo sapiens) (UniProt Q12809). Kind of assay: Human Ether-a-go-go-Related Gene (hERG) channel small molecule antagonists: fluorescence cell-based qHTS assay (AID 1671200).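 Also: hERG-expressing U2OS cells given a thallium stimulus after FluxOR II dye loading; series mostly up to about 77 µM; nearly all actives have a fitted effect of over 50% in size.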 In a few lines:
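Measured: Tl+ flux via fluorescence (480/540 nm) in hERG-expressing U2OS cells after 1 h dye loading at room temperature.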

Assay [13] concerns the target Cytochrome P450 3A4 (Homo sapiens) (UniProt P08684). Kind of assay: Cytochrome P450 Family 3 Subfamily A Member 4 (CYP3A4) small molecule antagonists: luciferase reporter qHTS assay (AID 1671201). Also: nearly all actives have a fitted effect of over 50% in size. Also: potency is read from the fitted curve at half-maximal effect. In a few lines: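 Setup: enzyme-substrate mix, compound pin transfer, 10 min RT. Reaction: NADPH regeneration solution, 1 h RT. Readout: detection reagent stops turnover, luminescence measured after 20 min, expressed in relative luminescence units.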

Assay [14] has as its target Cytochrome P450 2C19 (Homo sapiens) (UniProt P33261). Kind of assay: Cytochrome P450 Family 2 Subfamily C Member 19 (CYP2C19) small molecule antagonists: luciferase reporter qHTS assay (AID 1671197). Also: nearly all actives have a fitted effect of over 65% in size. Also: potency is read from the fitted curve at half-maximal effect. In a few lines: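 Light output is proportional to CYP2C19 activity: proluciferin substrate is converted to luciferin, then detected by a luciferin detection reagent that also stops the 1 h, 37C NADPH-driven reaction. Ketoconazole serves as positive control.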

Assay [15] deals with Thyrotropin-releasing hormone receptor (Homo sapiens) (UniProt P34981). Kind of assay: qHTS assay to identify small molecule antagonists of the thyrotropin-releasing hormone receptor (TRHR) signaling pathway (AID 1346877; active = well fitted inhibition curve with a large enough effect in the repeat runs, not every such curve was filed as active; also: series mostly up to about 51 µM). An outline of the steps: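 Antagonism is measured as suppression of the calcium response to 1 nM TRH in TRHR-HEK293 cells that have been dye-loaded for 2 h at 37 °C after overnight plating. Each compound is tested at 15 concentrations in triplicate.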
Chain of Thyrotropin-releasing hormone receptor (Homo sapiens) (P34981 whole entry, looked up): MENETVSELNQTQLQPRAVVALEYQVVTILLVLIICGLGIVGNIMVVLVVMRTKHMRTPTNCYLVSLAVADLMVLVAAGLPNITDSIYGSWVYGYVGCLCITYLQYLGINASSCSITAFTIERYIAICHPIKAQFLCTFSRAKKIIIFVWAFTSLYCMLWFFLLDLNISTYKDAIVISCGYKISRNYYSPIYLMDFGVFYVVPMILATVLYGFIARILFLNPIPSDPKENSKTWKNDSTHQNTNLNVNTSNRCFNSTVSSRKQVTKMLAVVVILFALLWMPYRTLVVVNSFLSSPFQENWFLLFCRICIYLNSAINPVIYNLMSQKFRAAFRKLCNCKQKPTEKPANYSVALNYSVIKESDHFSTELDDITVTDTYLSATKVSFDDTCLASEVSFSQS

The target in assay [16] is Cytochrome P450 1A2 (Homo sapiens) (UniProt P05177). Kind of assay: Cytochrome P450 Family 1 Subfamily A Member 2 (CYP1A2) small molecule antagonists: luciferase reporter qHTS assay (AID 1671199). Also: nearly all actives have a fitted effect of over 50% in size. Also: potency is read from the fitted curve at half-maximal effect. In a few lines: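 Compounds were incubated with CYP1A2 and a luminogenic proluciferin substrate for 10 min at room temperature before the reaction was started with NADPH regeneration solution. After 1 h, detection reagent was added and light output, proportional to CYP activity, was recorded.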
Chain of Cytochrome P450 1A2 (Homo sapiens) (P05177 whole entry, looked up): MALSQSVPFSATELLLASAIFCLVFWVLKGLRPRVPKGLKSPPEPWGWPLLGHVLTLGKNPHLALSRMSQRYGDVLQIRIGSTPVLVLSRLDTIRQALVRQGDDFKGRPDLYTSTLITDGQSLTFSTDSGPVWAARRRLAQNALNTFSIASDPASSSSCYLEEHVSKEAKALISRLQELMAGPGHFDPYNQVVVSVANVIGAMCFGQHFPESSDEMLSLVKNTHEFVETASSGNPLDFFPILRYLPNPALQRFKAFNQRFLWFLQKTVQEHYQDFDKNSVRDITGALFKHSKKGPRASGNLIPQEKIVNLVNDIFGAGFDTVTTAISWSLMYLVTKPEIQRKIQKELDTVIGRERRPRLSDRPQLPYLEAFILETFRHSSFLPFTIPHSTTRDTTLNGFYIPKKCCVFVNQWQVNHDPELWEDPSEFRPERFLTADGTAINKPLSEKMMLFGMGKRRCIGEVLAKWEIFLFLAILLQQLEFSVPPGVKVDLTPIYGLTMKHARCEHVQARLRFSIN

Chain of Voltage-gated inwardly rectifying potassium channel KCNH2 (Homo sapiens) (Q12809 whole entry, looked up): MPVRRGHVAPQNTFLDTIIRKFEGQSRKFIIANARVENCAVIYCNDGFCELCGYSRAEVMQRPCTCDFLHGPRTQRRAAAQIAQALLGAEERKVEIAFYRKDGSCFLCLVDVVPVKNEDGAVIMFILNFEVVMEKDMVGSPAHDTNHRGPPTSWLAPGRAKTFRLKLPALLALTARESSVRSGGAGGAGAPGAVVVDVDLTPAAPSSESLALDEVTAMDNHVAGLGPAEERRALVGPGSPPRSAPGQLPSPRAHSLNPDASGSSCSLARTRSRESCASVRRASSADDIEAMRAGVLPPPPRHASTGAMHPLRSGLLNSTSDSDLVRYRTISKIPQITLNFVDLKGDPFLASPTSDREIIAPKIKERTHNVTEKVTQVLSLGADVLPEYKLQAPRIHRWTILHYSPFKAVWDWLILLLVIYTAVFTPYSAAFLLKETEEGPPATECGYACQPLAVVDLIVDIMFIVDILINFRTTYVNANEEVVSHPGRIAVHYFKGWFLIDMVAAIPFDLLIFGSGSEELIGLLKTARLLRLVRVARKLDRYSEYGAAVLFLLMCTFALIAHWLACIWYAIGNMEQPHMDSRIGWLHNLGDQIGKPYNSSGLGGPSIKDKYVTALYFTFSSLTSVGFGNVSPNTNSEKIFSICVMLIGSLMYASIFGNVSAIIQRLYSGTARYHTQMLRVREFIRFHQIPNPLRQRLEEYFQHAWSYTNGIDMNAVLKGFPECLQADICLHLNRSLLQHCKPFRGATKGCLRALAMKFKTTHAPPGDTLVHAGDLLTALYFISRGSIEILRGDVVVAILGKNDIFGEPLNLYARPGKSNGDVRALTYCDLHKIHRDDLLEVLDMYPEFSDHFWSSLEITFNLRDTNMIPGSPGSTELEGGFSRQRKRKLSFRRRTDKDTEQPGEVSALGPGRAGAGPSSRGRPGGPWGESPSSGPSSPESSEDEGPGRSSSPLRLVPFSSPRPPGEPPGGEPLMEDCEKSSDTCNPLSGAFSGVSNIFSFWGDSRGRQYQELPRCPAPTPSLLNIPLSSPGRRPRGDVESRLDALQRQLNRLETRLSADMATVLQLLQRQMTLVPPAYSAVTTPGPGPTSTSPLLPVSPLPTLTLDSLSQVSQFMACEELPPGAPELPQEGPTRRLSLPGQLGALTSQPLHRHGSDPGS
Chain of Cytochrome P450 2C19 (Homo sapiens) (P33261 whole entry, looked up): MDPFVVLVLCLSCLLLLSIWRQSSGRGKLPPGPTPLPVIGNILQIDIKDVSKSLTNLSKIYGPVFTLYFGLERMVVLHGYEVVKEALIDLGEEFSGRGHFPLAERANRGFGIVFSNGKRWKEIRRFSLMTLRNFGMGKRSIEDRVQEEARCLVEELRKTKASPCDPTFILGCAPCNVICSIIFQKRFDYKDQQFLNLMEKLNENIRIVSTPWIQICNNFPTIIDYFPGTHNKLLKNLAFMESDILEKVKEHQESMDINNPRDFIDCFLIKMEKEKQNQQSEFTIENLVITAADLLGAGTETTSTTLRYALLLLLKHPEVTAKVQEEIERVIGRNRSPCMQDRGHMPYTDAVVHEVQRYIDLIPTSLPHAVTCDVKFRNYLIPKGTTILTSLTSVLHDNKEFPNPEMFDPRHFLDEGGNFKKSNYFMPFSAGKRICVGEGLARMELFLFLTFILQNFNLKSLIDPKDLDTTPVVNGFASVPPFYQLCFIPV
Chain of Cytochrome P450 3A4 (Homo sapiens) (P08684 whole entry, looked up): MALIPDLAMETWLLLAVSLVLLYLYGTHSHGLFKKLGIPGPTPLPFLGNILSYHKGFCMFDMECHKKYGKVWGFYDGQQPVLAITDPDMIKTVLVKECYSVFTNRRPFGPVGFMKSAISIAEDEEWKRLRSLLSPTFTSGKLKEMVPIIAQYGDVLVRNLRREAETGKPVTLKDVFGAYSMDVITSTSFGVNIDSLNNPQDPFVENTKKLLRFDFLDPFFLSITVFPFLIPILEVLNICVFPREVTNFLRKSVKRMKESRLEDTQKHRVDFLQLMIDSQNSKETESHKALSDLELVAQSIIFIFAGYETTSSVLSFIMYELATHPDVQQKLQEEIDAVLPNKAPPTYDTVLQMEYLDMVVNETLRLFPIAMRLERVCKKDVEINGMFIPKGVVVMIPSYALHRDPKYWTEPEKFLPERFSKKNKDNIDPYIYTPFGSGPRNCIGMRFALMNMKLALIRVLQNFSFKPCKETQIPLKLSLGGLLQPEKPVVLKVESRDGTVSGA
Chain of Cytochrome P450 2D6 (Homo sapiens) (P10635 whole entry, looked up): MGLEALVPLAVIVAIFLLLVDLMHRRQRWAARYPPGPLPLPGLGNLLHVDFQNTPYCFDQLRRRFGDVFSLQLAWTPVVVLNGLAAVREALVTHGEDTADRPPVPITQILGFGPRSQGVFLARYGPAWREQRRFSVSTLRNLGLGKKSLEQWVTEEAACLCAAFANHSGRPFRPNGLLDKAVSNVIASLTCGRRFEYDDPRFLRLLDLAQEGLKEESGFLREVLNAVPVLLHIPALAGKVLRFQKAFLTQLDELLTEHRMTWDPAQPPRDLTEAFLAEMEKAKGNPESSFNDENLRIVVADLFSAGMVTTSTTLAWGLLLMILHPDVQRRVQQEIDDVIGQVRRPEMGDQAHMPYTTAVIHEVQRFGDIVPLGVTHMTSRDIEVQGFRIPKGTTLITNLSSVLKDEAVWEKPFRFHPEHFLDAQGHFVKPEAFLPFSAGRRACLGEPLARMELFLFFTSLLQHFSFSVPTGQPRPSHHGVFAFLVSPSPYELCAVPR
Chain of Nuclear receptor subfamily 1 group I member 2 (Homo sapiens) (O75469 whole entry, looked up): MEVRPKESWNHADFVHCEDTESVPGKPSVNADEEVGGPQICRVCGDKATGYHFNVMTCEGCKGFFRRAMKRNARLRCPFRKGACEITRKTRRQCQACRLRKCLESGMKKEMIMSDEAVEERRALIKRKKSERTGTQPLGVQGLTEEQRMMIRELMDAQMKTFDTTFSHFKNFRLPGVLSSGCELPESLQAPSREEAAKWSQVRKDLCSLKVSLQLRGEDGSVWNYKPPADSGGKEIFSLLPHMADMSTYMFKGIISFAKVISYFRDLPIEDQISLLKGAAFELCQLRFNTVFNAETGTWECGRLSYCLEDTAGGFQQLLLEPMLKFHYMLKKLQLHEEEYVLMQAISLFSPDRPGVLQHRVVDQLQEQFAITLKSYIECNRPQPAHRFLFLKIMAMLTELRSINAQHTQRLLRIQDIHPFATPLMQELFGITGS

`CCO`: the outcome in assay [1], in [2], in [3], in [4], in assay [5] and in [7] was inactive. In assay [8], the call was inactive. In addition, the Potency result in assay [6], in assay [9], in assay [10], in [11], in [12] and in [13] was “inactive” throughout.
For `Nc1nnnn1-c1ccccc1`, the call in assay [1], in [2], in [3], in assay [4], in [5] and in assay [7] was inactive. The compound was classed as inactive in assay [8]. Moreover, the Potency entry in assay [6], in [9], in [10], in [14], in assay [11] and in assay [13] was “inactive” throughout.
Consider `CC12CCC(C1)C(C)(C)C2O` (configuration not stated), for which the result in [1], in assay [2], in [15], in assay [5], in [7] and in [8] was inactive. The Potency result in [6], in assay [9], in [14], in assay [11], in [16] and in [12] was “inactive” each time. The Potency result in assay [13] is “inactive”.
On to `CO[Si](CCCn1c(=O)n(CCC[Si](OC)(OC)OC)c(=O)n(CCC[Si](OC)(OC)OC)c1=O)(OC)OC`, for which the outcome in assay [1], in assay [2], in assay [15], in [4], in [5] and in [7] was inactive. Further, the result in assay [8] was inactive. In addition, the Potency result in assay [6], in [9], in assay [10], in assay [14], in assay [11] and in assay [16] was “inactive” in each case. Also, in assay [13], the Potency was 17.7 µM (active).
Regarding `CC(=O)C(C)O` (configuration not stated), the compound was classed as inactive in assay [1], in assay [2], in [3], in assay [4], in assay [5] and in assay [7]. Also, the result in assay [8] was inactive. The Potency entry in assay [6], in [9], in [10], in [11], in assay [16] and in [12] was “inactive” throughout. The Potency result in assay [13] is “inactive”.
Regarding `OC1(c2ccc(Cl)cc2)CCNCC1`, the call in assay [1], in [2], in assay [15], in assay [5], in assay [7] and in assay [8] was inactive. Besides, the Potency result in [6], in [9], in assay [12] and in assay [13] was “inactive” each time. The Potency in [14] was 3.09 µM (active).
For the compound `COP(=O)(O)OP(=O)(O)OC`, the result in assay [1], in [2], in [15], in assay [4], in [5] and in [7] was inactive. In addition, the compound was called inactive in assay [8]. The Potency result in assay [9], in [14], in assay [11], in [16] and in assay [13] was “inactive” each time.
Consider `CCCCOCCOC(=O)COc1ccc(Cl)cc1Cl`, for which the result in assay [1], in [2], in assay [15], in [4], in assay [5] and in assay [7] was inactive. In assay [8], the compound was called inactive. In addition, the Potency entry in assay [9], in assay [10], in assay [12] and in assay [13] was “inactive” throughout. In [16], the Potency was 20 µM (active).
